The source made the active and inactive calls. Cut-off read from the data, not from the text of the source: active = fold change permeability below about 0.7 or above about 1.3; inactive = in between.
test: compounds altering in vitro BBB leakiness – cell-based, FITC-avidin fluorescence, HTS, primary screen (AID 1963498); details: brain endothelial barrier, actives lie on both sides; note: test concentration not given here

Fold change permeability, inactive:
O=C(O)c1cccc(-c2ccc(-c3cn(C(=O)N4CCCCC4Cc4ccccc4)nn3)cc2)c1 (centres undefined) 1
O=C(OCCN1CCOCC1)C1(c2ccccc2)CCCCC1 1
CN(C)C(=O)Nc1cccc(-c2ccc(N(C)C)cc2)c1 1.1
CCCCN(CCCC)CC(O)c1cc(Cl)cc2c1-c1ccc(Cl)cc1/C2=C/c1ccc(Cl)cc1 (centres undefined) 0.9
Fc1ccc(CN(C2=NCCN2)c2c(Cl)cccc2Cl)cc1 1.1
COc1ccc(Cc2nn3c([C@@H](CCCc4ccccc4)[C@@H](C)O)nc(C)c3c(=O)[nH]2)cc1OC 1.1
CC12CC3CC(C)(C1)CC(N)(C3)C2 0.8
NCCCCCC(=O)O 1.1
O=C1c2c(O)ccc(O)c2C(=O)c2c(NCCNCCO)ccc(NCCNCCO)c21 0.8
CCCNC(=O)Nc1ccc(Oc2ncnc3cc(OC)c(OC)cc23)cc1Cl 1.1
NCCCCCCCCCCN 0.9
CNCCC(Oc1ccccc1OC)c1ccccc1 (centres undefined) 0.8
O=C(O)c1cc(=O)c2c(Cl)cc(Cl)cc2[nH]1 1.1
COc1cc(-c2cc(-c3ccc(N4CCNCC4)cc3)cnc2C)cc(OC)c1OC 1.2
O=c1ccn([C@@H]2O[C@H](COP(=O)(O)OP(=O)(O)O)[C@@H](O)[C@H]2O)c(=O)[nH]1 0.8
Cc1scc2c1N(C(=O)CN1CCN(C)CC1)c1ccccc1NC2=O 0.8
COC(=O)[C@@H](N)Cc1ccc(O)c(O)c1 1
C[C@@H](N)C1CCC(C(=O)Nc2ccncc2)CC1 (some centres undefined) 1.2
NCCSSCCN 0.9
C[C@@]12C(=O)OC(=O)[C@]1(C)[C@H]1CC[C@@H]2O1 1.1
O=C(O)c1cccnc1Nc1cccc(C(F)(F)F)c1 0.9
N[C@@H](CCC(=O)N[C@@H](CSN=O)C(=O)NCC(=O)O)C(=O)O 0.8
NC(N)=NCc1cccc(I)c1 0.9
O=c1[nH]c(=S)[nH]c(-c2ccccc2)c1Cc1c(O)ccc2ccccc12 0.8
CN1CCN(C(=O)c2ccc(-n3nc(-c4ccc(C(=O)O)cc4)cc3-c3cc(C(C)(C)C)cc(C(C)(C)C)c3)cc2)CC1 1
CC(C)C[C@H]1C(=O)N2CCC[C@H]2[C@]2(O)O[C@](NC(=O)[C@@H]3C=C4c5cccc6[nH]c(Br)c(c56)C[C@H]4N(C)C3)(C(C)C)C(=O)N12 1.1
N[C@@H](CS(=O)O)C(=O)O 1
CC(=O)/C=C1\C(=O)N(C)c2ccccc21 1.2
COc1cc2c(CCNC(C)=O)c[nH]c2cc1O 1.1
O=C(Nc1cc(C(F)(F)F)cc(C(F)(F)F)c1)Nc1c(Br)cc(Br)cc1-c1nn[nH]n1 0.9
CNCCCC12CCC(c3ccccc31)c1ccccc12 0.9

Fold change permeability, active:
COc1cc(C(C)=O)ccc1OCCCN1CCC(c2noc3cc(F)ccc23)CC1 1.3
Cc1ccc(C(=O)N(CCCN)C(c2oc3cc(Cl)ccc3c(=O)c2Cc2ccccc2)C(C)C)cc1 (centres undefined) 1.6
C=CC(N)CCC(=O)O (centres undefined) 1.5
CC(C)(C)c1cc(/C=C(\C#N)C(N)=S)cc(C(C)(C)C)c1O 1.5
Nc1nc(N)c2nc(-c3ccccc3)c(N)nc2n1 1.4
COc1ccccc1N1CCN(CCCNc2cc(=O)n(C)c(=O)n2C)CC1 1.4
CCCC(=O)NCCc1csc(-c2ccc(Cl)cc2)n1 1.5
CCc1ccc2c(-c3cccc(Cl)c3)nc(=O)n(CC)c2n1 1.5

— PubChem BioAssay
